From PubChem BioAssay
Sampled rows, rich in hits. Any-hit rate of the full collection: about 1.7%.
E-sel TNF inh – E-selectin induction blockers in HUVEC – imaging, immunofluorescence, high content, primary screen; inhibition, % at 2 µM; HUVEC TNFa-induced E-selectin immunofluorescence; 120,000 compounds, 0.71% hits;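 active means inhibition above the batch mean plus 3 SD, and confirmed as a hit on visual image review, cut at about 43% in these data; inconclusive means passes the inhibition cutoff but fails visual image review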;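 further: 0% = TNF-stimulated DMSO wells and 100% = unstimulated control wells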
NFkB transloc pot – enhancers of NFkB p65 translocation in HUVEC – imaging, IL-1B stimulus, high-content imaging, primary screen; AID 819, 2007; 94,000 compounds, 0.3% hits; HUVEC IL-1B NFkB p65 nuclear translocation imaging; activation, % at 2 µM;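 active means activation above 40%, about the mean plus 3 SD, also judged a hit on visual image review; inconclusive means activation above 40% but not a hit on visual review; inactive means activation not above 40% and no visual hit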;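 further: percent activation is computed from the nuclear over cytoplasmic p65 intensity ratio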
TNFa cytotox – cytotoxicity in TNFa-stimulated HUVEC, primary screen, cytotoxicity control for VCAM1 expression modulator project, imaging, Hoechst nuclei count. HUVEC TNFalpha-stimulated, Hoechst cell count. cell count reduction, % at 2 µM. 93,000 compounds, 0.17% hits. AID 848, 2007;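 active means cell count reduction exceeding the screen mean by over 5 SD, scaled to untreated wells per plate, cut at about 78% in these data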;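 further: cells counted after 24 h of TNF alpha exposure following the 1 h pretreatment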
IL1B NFkB inh – inhibitors of IL-1B driven NFkB p65 nuclear import, primary screen, imaging, HUVEC, IL-1B stimulus, high-content imaging. HUVEC IL-1B NFkB p65 nuclear translocation imaging. inhibition, % at 2 µM. 94,000 compounds, 0.43% hits;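 active means inhibition above about 30% together with a positive call from visual inspection of the well image, limit read from the data; inconclusive means inhibition above a set limit but visual check negative; inactive means inhibition not above a set limit, visual check negative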;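 further: nuclear over cytoplasmic p65 intensity ratio measured by imaging; 0% = IL-1B stimulated DMSO wells and 100% = unstimulated DMSO wells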
VCAM1 TNFa inh – inhibitors of TNFa-induced VCAM1 expression, primary screen, imaging, HUVEC, TNFa stimulus, immunofluorescence. HUVEC TNFa-induced VCAM-1 immunofluorescence, high-content imaging. inhibition, % at 2 µM. 95,000 compounds, 0.48% hits;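 active means inhibition above the batch mean plus 3 SD, with images confirmed as a hit by eye, cut at about 37% in these data; inconclusive means inhibition above that limit but hit not confirmed in images; inactive means inhibition not above that limit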;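 further: 0% = TNF-stimulated DMSO wells and 100% = unstimulated control wells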
IL1B cytotox – cytotoxicity in IL-1B stimulated HUVEC, primary screen, cytotoxicity control for IL-1B NFkB translocation project, imaging, Hoechst nuclear count, IL-1B stimulus; HUVEC cell count loss; cell count reduction, % at 2 µM; 94,000 compounds, 0.41% hits; AID 845, 2007;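 active means cell count reduction more than 3 SD above the screen-wide mean, cut at about 70% in these data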;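 further: normalized per plate to untreated control cells as the no-loss baseline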
* marks the source's active call; other numbers are inactive results; ? = inconclusive; nt = not tested or not shown.

SMILES	E-sel TNF inh	NFkB transloc pot	TNFa cytotox	IL1B NFkB inh	VCAM1 TNFa inh	IL1B cytotox
O=C(CN1CCOCC1)Nc1ccc(OCc2ccccc2)cc1	38	-3	7	3	-1	11
O=C(O)c1cc(S(=O)(=O)NCC2CCCO2)ccc1Cl (stereo unspecified)	-17	-5	-27	5	-15	-1
CCc1ccc(C(=O)OCC(=O)c2c(N)n(CC(C)C)c(=O)n(C)c2=O)cc1	-36	nt	nt	nt	nt	nt
Cc1cc(C)cc(-n2c(SCC(=O)Nc3cccc(S(=O)(=O)NC4=NCCCCC4)c3)nc3ccccc3c2=O)c1	-10	nt	nt	nt	nt	nt
CCCCCCc1nc2ccccc2c(=O)n1NC(=O)c1c(O)c2cccc3c2n(c1=O)CCC3	8	1	-4	-1	-12	-11
O=C(CN1CCN(c2ccccn2)CC1)Nc1ccc(F)cc1	5	11	-23	-11	5	9
NC1=NC(=O)CC(C(=O)NCCc2ccccc2)S1 (stereo unspecified)	2	-47	5	47*	30	2
CS(=O)(=O)c1ccc(Cl)c(NC(=O)c2ccc3ccccc3c2)c1	64*	nt	nt	nt	nt	nt
Cc1ccc(C(=O)Nc2c(C)cc(-c3ccccc3)oc2=O)cc1	-12	nt	nt	nt	nt	nt
COc1ccc(/C=N/NC(=O)CCc2c(C)n[nH]c2C)cc1O	12	55*	3	-55	-7	-9
C(=C\c1ccccc1)/CN1CCN(c2ncnc3c2oc2ccccc23)CC1	nt	40*	-13	-40	-12	-28
O=C(N/N=C/c1ccc([N+](=O)[O-])cc1)c1ccc(COc2ccccc2-c2ccccc2)cc1	10	nt	nt	nt	nt	nt
CCNC(=O)CN(Cc1ccccc1)S(=O)(=O)c1ccccc1	nt	-35	-3	36*	5	10
COc1ccc2nc(NC(=O)CSC3=NCCS3)sc2c1	100*	-5	17	5	-6	7
NCCCC[C@@H]1NC(=O)[C@H](CCC(=O)O)NC(=O)c2cc([N+](=O)[O-])cc(I)c2OCC[C@@H](C(N)=O)NC1=O	-29	nt	nt	nt	nt	nt
O=[N+]([O-])c1ccc(Cl)cc1Sc1nc2ccccc2o1	20	4	2	-4	9	-23
CCOc1ccccc1-n1c(SCC(=O)Nc2ccc(CC)cc2)nc2n[nH]c(C)c2c1=N	-24	38	-42	-38	16	-6
O=[N+]([O-])c1ccc(O)c(/C=N/Nc2ccc(Cl)nn2)c1	100*	23	15	-23	63*	-55
O=C(c1ccc2snnc2c1)N1CCSCC1	nt	21	84*	-21	78*	-15
CC1(C)Cc2c(cnn2-c2ccccc2)C(=O)/C1=N\NC(=O)c1ccncc1	-4	14	-11	-14	19	-39
O=C1C2CCCN2C(c2ccccc2)N1c1cccc(Cl)c1 (stereo unspecified)	5	-23	5	23	3	24
COc1cccc(/C=C/C(=O)OCC(=O)Nc2ccc(Cl)c(S(=O)(=O)N(C)C)c2)c1	69*	nt	nt	nt	nt	nt
O=C(Nc1ccccc1)c1ccc(NC2CCCCC2)c(S(=O)(=O)N2CCOCC2)c1	-23	29	14	-29	24	-23
CS(=O)(=O)N1CCN(c2ccccc2NC(=O)c2ccc3ccccc3c2)CC1	4	23	-25	-23	21	-13
Cc1ccc2c(c1)N(CC(=O)Nc1ccc3c(c1)OCCO3)C(=O)CO2	-4	-99	-2	99*	8	91*
SMILES	E-sel TNF inh	NFkB transloc pot	TNFa cytotox	IL1B NFkB inh	VCAM1 TNFa inh	IL1B cytotox
CCOC(=O)N/N=C/c1ccc(C)o1	-16	-33	-2	33*	-10	-12
O=C(NCc1ccccc1)C(c1ccncc1)N(C(=O)c1csnn1)C1CC1 (stereo unspecified)	-14	-20	-15	20	15	1
CC(c1ccco1)N(C(=O)c1ccc(Cl)s1)c1ccccn1 (stereo unspecified)	nt	-5	-45	5	11	-8
O=C(Nc1ncccn1)c1ccc(C(F)(F)F)cc1	6	nt	nt	nt	nt	nt
CC(C)NC(=O)CCn1nc(-c2ccc(Cl)cc2)c2ccccc2c1=O	0	nt	nt	nt	nt	nt
CCOc1ccc(N(C(C)=O)c2nc(C)cc(C)c2C#N)cc1	0	4	-14	-4	9	18
Cc1ccccc1CS(=O)(=O)c1nnc([C@H](Cc2ccccc2)NC(=O)OC(C)(C)C)o1	19	-5	9	5	75*	-3
CC(=O)Nc1ccc(NC(=O)CN2CCN(c3cccc(C(F)(F)F)c3)CC2)cc1	-7	-34	-9	34*	-13	-24
C/C(=N\Nc1cccc2cccnc12)c1ccccc1O	72*	nt	nt	nt	nt	nt
CCOC(=O)c1c(NC(=O)CSc2nnc(-c3ccncc3)n2Cc2ccco2)sc(C(C)=O)c1C	-8	-38	-5	38*	2	1
CCOC(=O)c1ccc(Nc2nc(-c3cccnc3)nc3ccccc23)cc1	-1	18	-32	-18	-14	86*
O=c1ccc(Cc2ccccn2)n[nH]1	9	15	1	-15	13	17
CC(C)C(OC(=O)c1ccco1)C(=O)NC1CCCCC1 (stereo unspecified)	-12	3	11	-3	-6	2
CCCCc1c(O)nc(SCC(=O)Nc2ccc3c(c2)CCC3)[nH]c1=O	60*	nt	nt	nt	nt	nt
CCn1c(SCC(=O)NC(C)c2ccccc2)nc2ccccc21 (stereo unspecified)	-27	-2	28	2	63*	-17
COc1cccc(/C=N/NC(=O)c2c(-c3ccccc3)noc2C)c1	54*	5	0	-5	6	-56
O=C(COc1ccc(Cl)cc1Cl)NCCCCc1ccccc1	-62	-8	-13	8	-1	-15
Cc1cccc(C)c1Nc1nnc(SC(C)C(=O)Nc2c(C)n(C)n(-c3ccccc3)c2=O)s1 (stereo unspecified)	6	nt	nt	nt	nt	nt
COc1cccc(-n2cnc3c(sc4nc(N5CCOCC5)c5c(c43)CCCC5)c2=O)c1	-14	nt	nt	nt	nt	nt
O=C1OC(c2ccccc2)/C(=C(/O)c2ccc(Cl)cc2)C1=O (stereo unspecified)	10	-38	9	38*	16	10
Cn1c(SCc2ccc(Cl)cc2Cl)nc(C(F)(F)F)cc1=O	-50	44*	2	-44	3	-91
O=C(CCn1nnc2ccccc21)Nc1nnc(Cc2ccc(F)cc2)s1	47*	nt	nt	nt	nt	nt
CC(=O)N[C@@H](Cc1c[nH]c2ccccc12)C(=O)OCC(=O)Nc1ccc(Cl)c(S(=O)(=O)N(C)C)c1	62*	nt	nt	nt	nt	nt
C=CCNS(=O)(=O)c1nc(C)c(Cl)c(C)c1C#N	79*	nt	nt	nt	nt	nt
Clc1ccc(OCCCCSc2ncccn2)cc1	10	1	-11	-1	-23	-10
CCCNC(=O)c1c(NC(=O)C2COc3ccccc3O2)sc2c1CCCC2 (stereo unspecified)	-22	21	nt	-21	17	-1
